# PubChem BioAssay (NCI)
# The panel holds about 83,000 compounds, 20% with a hit somewhere; the sample as a whole holds those more often.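 Step 1: grow cells in 96-well plates. Step 2: add test compound at a single concentration. Step 3: incubate 48 h. Step 4: record percent growth.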 Unmarked numbers belong to inactive results. Active and inactive are the calls of the source. The calls were made as follows: active = growth percent below 10; inactive = the rest.
# Columns and labels:
# Assay in all cases: NCI-60 one-dose screen, 48 h (100 = growth as untreated, 0 = no growth, -100 = all killed)
# Settings in all cases: 10 µM
# DU-145 prostate = tested on: DU-145 prostate
# K-562 leukemia = tested on: K-562 leukemia
# MALME-3M melanoma = tested on: MALME-3M melanoma
# MDA-MB-231 breast = tested on: MDA-MB-231 breast
# RXF 393 renal = tested on: RXF 393 renal
# SF-268 CNS = tested on: SF-268 CNS
# SF-295 CNS = tested on: SF-295 CNS
# SF-539 CNS = tested on: SF-539 CNS
# UACC-257 melanoma = tested on: UACC-257 melanoma
# M14 melanoma = tested on: M14 melanoma
# HCT-15 colon = tested on: HCT-15 colon
# HT29 colon = tested on: HT29 colon
# SNB-75 CNS = tested on: SNB-75 CNS
# SNB-19 CNS = tested on: SNB-19 CNS
# U251 CNS = tested on: U251 CNS
# PC-3 prostate = tested on: PC-3 prostate
# SK-MEL-5 melanoma = tested on: SK-MEL-5 melanoma
# UACC-62 melanoma = tested on: UACC-62 melanoma
# LOX IMVI melanoma = tested on: LOX IMVI melanoma
# SK-MEL-28 melanoma = tested on: SK-MEL-28 melanoma
SMILES,growth (DU-145 prostate),growth (K-562 leukemia),growth (MALME-3M melanoma),growth (MDA-MB-231 breast),growth (RXF 393 renal),growth (SF-268 CNS),growth (SF-295 CNS),growth (SF-539 CNS),growth (UACC-257 melanoma),growth (M14 melanoma),growth (HCT-15 colon),growth (HT29 colon),growth (SNB-75 CNS),growth (SNB-19 CNS) [%],growth (U251 CNS),growth (PC-3 prostate),growth (SK-MEL-5 melanoma),growth (UACC-62 melanoma),growth (LOX IMVI melanoma),growth (SK-MEL-28 melanoma)
Cc1nn(-c2ccc(-c3ccc(OC(F)(F)F)cc3)cc2)c2nc(Cc3ccccc3)nc(N)c12,75.5%,63.7%,83.8%,48.3%,77.9%,54.3%,47.7%,80.3%,78.8%,69%,76.9%,59.6%,34.9%,39.3,20.7%,64.4%,87.7%,85.6%,31%,103%
O=C(NCCNC(=O)c1ccc(F)cc1)Nc1ccc(-n2cc(-c3ccncc3)c(-c3ccc(Cl)c(O)c3)n2)cc1,2.26% (active),6.23% (active),3.35% (active),-29.1% (active),3.36% (active),5.76% (active),-59.1% (active),-37.7% (active),24.1%,-44.4% (active),19.5%,-45.3% (active),18.7%,22.7,-19.9% (active),-5.9% (active),-84.9% (active),7.05% (active),-3.97% (active),18.4%
CCOC(=O)c1cc(C(=O)c2ccc(Cl)cc2)n2ccc(-c3cc[n+](CC(=O)c4ccc(OC)cc4)cc3)cc12,30.3%,-52.9% (active),99.6%,70.9%,73.6%,78.5%,106%,89.5%,101%,56.8%,75.5%,-9.81% (active),93.2%,77,13.2%,51.5%,98.3%,107%,12.9%,99.6%
CCN(CC)c1ccc(/C=C2\SC(=O)C(Nc3nnc(-c4cccnc4SCc4ccccc4)o3)C2=O)cc1 (stereo not given),28.9%,14.5%,57.9%,39.4%,-13.2% (active),57.3%,12.2%,13.8%,56.9%,-11.6% (active),15.2%,3.09% (active),44.1%,63.5,3.89% (active),16.9%,27.4%,30.2%,42.3%,50.8%
O=C1CC(SC(=S)C2CCCC2=O)C(=O)N1 (stereo not given),108%,98%,104%,105%,115%,102%,104%,104%,90.4%,101%,98.1%,103%,105%,94.7,97.1%,97.1%,103%,102%,97.5%,113%
COc1cc2c(Nc3ccc(S(N)(=O)=O)cc3)ncnc2c(OC)c1OC,107%,97.8%,95%,94.9%,109%,90.2%,105%,99.3%,94.9%,124%,98%,105%,89.5%,93.5,96.9%,84.7%,91.4%,97.4%,99.9%,98.7%
S=c1cnc2ccccc2[nH]1,103%,99.8%,84.6%,111%,114%,95.7%,103%,-10.4% (active),99.1%,89%,102%,93.7%,86.5%,109,95.5%,86.1%,97.6%,98.8%,94.3%,108%
CC(C)N(CCOc1cccc(-c2nc3sccn3c2-c2ccnc(S(C)(=O)=O)n2)c1)C(C)C,89.8%,69.1%,91.3%,57.8%,65.3%,92.5%,103%,91.9%,104%,111%,81.8%,54.5%,78%,101,83.8%,72.7%,3.97% (active),84.1%,84.3%,99.3%
CCOC(=O)C(C)(c1ccccc1)c1ccccc1,106%,113%,112%,111%,123%,104%,102%,97.7%,93.5%,102%,104%,96.2%,94.2%,99.3,104%,97.8%,108%,102%,102%,111%
OCC1OC(n2cnc3c(NCc4ccco4)ncnc32)C(O)C1O (stereo not given),4.25% (active),33%,65.5%,-5.65% (active),-13.7% (active),44.6%,26.5%,21.7%,86.4%,31.2%,6.12% (active),23.3%,14.7%,28.5,43.7%,22%,23.7%,32.5%,-63.7% (active),68.1%
COc1cc(/C=C/c2cc(/C=C/c3ccc(O)c(OC)c3)n(C(=O)Nc3ccccc3Cl)n2)ccc1O,1.28% (active),2.27% (active),8.27% (active),17.7%,-50.3% (active),-6.38% (active),2.83% (active),4.06% (active),1.28% (active),0.265% (active),15%,-35% (active),-4.71% (active),15.5,2.33% (active),6.54% (active),-23.8% (active),1.04% (active),1.22% (active),12.1%
CCC(c1ccc(OC)cc1)C(CC)c1ccc(O)c(CN2CCN(C)CC2)c1 (stereo not given),92.4%,9.45% (active),6.2% (active),56.3%,39.3%,80.6%,28.9%,67.4%,-5.73% (active),-19.5% (active),1.58% (active),12.1%,56.9%,74.5,29.8%,45.1%,4.57% (active),-30.5% (active),46.2%,-13.2% (active)
O=S(=O)(O)c1cccc(Nc2ccc3ccccc3c2)c1,109%,98.7%,88.1%,90.1%,107%,95.8%,104%,102%,89.7%,92.7%,110%,99%,78.2%,96.3,95.5%,79%,99%,88.1%,93.4%,108%
CC(C)(C)OC(=O)N1CCc2c(sc3ncnc(N/N=C/c4ccc(Br)cc4)c23)C1,92.6%,15.1%,51.3%,73.2%,66.4%,82.2%,49%,60.7%,73.4%,47.7%,28.1%,33.8%,61.8%,69.5,67.3%,44%,24%,42.2%,54.8%,63.2%
CC(C)CCN(CCC(C)C)CC(=O)Nc1ccc(S(=O)(=O)c2ccc(NC(=O)CN(CCC(C)C)CCC(C)C)cc2)cc1,54%,3.86% (active),19.4%,31%,24.9%,34.5%,90.1%,21.4%,56.2%,31.6%,10.4%,10.3%,79.3%,52.6,10.5%,39.7%,47%,29.7%,-78.4% (active),72.6%
